TDP1 cell CPT – qHTS for Inhibitors of human tyrosyl-DNA phosphodiesterase 1 (TDP1): qHTS in cells in presence of CPT | Potency, µM (doses to about 46.2 µM), actives largely listed as inhibitors | chicken DT40 Tdp1-/-;hTDP1 cells + 20 nM CPT, ATP luminescence, 48 h | 420,000 tested, 12% active | AID 686979, 2013; also: nearly all actives have a fitted effect of over 55% in size
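Cell growth measured by CellTiter-Glo luminescence after a minimum 48 h, 37 C compound exposure with 20 nM CPT in Tdp1-knockout DT40 cells stably expressing hTDP1, seeded 400/well; qHTS titration format.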
HepG2 tox – qHTS for Inhibitors of TGF-b: Cytotox Counterscreen. HepG2 CAGA-GFP viability, ATP luminescence, 18 h. Potency, µM (highest dose often 46.1 µM), actives largely listed as cytotoxic. 410,000 tested, 0.76% active
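HepG2 CAGA-GFP cells (1000/well, DMEM with 1% FBS) received compound, then TGF-beta at 500 pg/mL final, and were incubated 18 hours at 37 degrees C. Viability was read by CellTiter-Glo luminescence. Media-only wells were set as complete cell-killing and DMSO as no toxicity.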
HT1080 IDH1KD tx – qHTS for induction of synthetic lethality in tumor cells producing 2HG: qHTS for the HT-1080-IDH1KD cell line; 360,000 tested, 2% active; HT-1080 IDH1 knockdown viability, ATP luminescence, 48 h; AID 686971, 2013; Potency, µM (series often up to 46.1 µM), actives largely listed as cytotoxic
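In this qHTS, HT-1080 cells depleted of IDH1 are exposed for 48 h at 37 °C to compound titrations. Toxicity is scored from CellTiter-Glo luminescence, with DMSO as full viability and medium alone as none.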
DT40 TDP1 no CPT – qHTS for Inhibitors of human tyrosyl-DNA phosphodiesterase 1 (TDP1): qHTS in cells in absence of CPT. Potency, µM (top dose mostly 46.2 µM), most hits filed as inhibitors. 420,000 tested, 15% active. DT40 Tdp1-/- hTDP1 cells, no CPT, ATP luminescence, 48 h; also: nearly all actives have a fitted effect of over 55% in size
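Luminescent ATP content (CellTiter-Glo) served as the growth readout. Knockout chicken DT40 cells expressing human TDP1 were exposed to compounds without camptothecin for a minimum 48 hr at 37 °C.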
HT1080-NT tox – qHTS for induction of synthetic lethality in tumor cells producing 2HG: qHTS for the HT-1080-NT fibrosarcoma cell line | Potency, µM (titrated, usually from 46.1 µM), hits mostly cytotoxic | 360,000 tested, 1.6% active | HT-1080-NT fibrosarcoma viability, CellTiter-Glo ATP luminescence, 48 h;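 also: NT is the 2HG producing partner of a matched IDH1 knockdown line; nearly all actives have a fitted effect of over 55% in size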
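750 cells/well, RPMI + 5% FBS; 2 h settle, compound pin-transfer, 48 h at 37 degrees C. CellTiter-Glo 10 min RT, luminescence. Normalized to DMSO and media-only wells.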
TGFb inhibitor – qHTS for Inhibitors of TGF-b; HepG2 CAGA-GFP TGF-b/SMAD3 reporter, GFP fluorescence, 18 h; TGF-beta stimulated, 500 pg/mL final; Potency, µM (titrated, usually from 46.1 µM), actives largely listed as inhibitors; 410,000 tested, 1.2% active; also: nearly all actives have a fitted effect of over 65% in size
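Per well, imaged GFP fluorescence of HEPG2 CAGA-GFP cells gives the signal; cells get compound, then TGF-beta (500 pg/mL final), 18 h at 37 degrees C; %Activity versus -TGF-beta and +DMSO controls.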
A number is an active result; - = inactive; ? = inconclusive; . = no result shown; [ ] = another dose, or the depositor's remark. Most compounds without a hit are left out; they make up all but 17% or so of the library. Calls follow the shape of the dose curve; as a rule, active = well fitted curve in the direction sought with a large enough effect; inconclusive = small, poorly fitted or top-dose-only effect, or another doubt; inactive = no such curve, though single readings can be large; an effect the other way counts as inactive or inconclusive.

SMILES | TDP1 cell CPT | HepG2 tox | HT1080 IDH1KD tx | DT40 TDP1 no CPT | HT1080-NT tox | TGFb inhibitor
NC(=O)[C@@H]1CCCN1C(=O)[C@H](Cc1ccccc1)NC(=O)[C@@H]1CCCN1C(=O)[C@@H](N)Cc1ccc(O)cc1 | -[4.12 µM] | . | . | -[4.12 µM] | . | .
COc1c(C)cc(C(=O)C2CCCN(Cc3ccccn3)C2)cc1C (configuration not stated) | ? | - | - | 18.4µM | - | ?
Cc1nc(-c2cccc(NC(=O)c3ccc(Cl)c(S(=O)(=O)N4CCCC4)c3)c2)cs1 | ? | - | - | 8.2µM | - | ?
CCOC(=O)c1ccc(NC(=O)c2cccn(Cc3ccccc3F)c2=O)cc1 | ? | - | . | 20.6µM | . | -
O=P(Oc1ccccc1)(Oc1ccccc1)N1CCN(c2ccc(F)cc2)CC1 | ? | - | ? | ? | ? | ?
Cc1cccc(C)c1NC(=O)CN1CCCC1=O | - | . | . | - | . | .
COc1ccc(NC2Oc3cc4c(cc3C(c3cc(OC)c(OC)c(OC)c3)C2C)OCO4)cc1 (configuration not stated) | 4.6µM | - | ? | 4.1µM | ? | ?
O=C(NC1CN2CCC1CC2)c1cc(Cl)c([N+](=O)[O-])c2nc[nH]c12 (configuration not stated) | ? | - | - | ? | - | ?
CCOC(=O)C(=CNc1ccc(C(O)(C(=O)OCC)C(F)(F)F)cc1C)C(=O)OCC (configuration not stated) | 21µM | - | - | 12µM | - | -
CC(C)(C)OC(=O)N1CCC(c2c(C(=O)N3CCN(Cc4ccccc4)CC3)cnn2-c2ccc(Cl)cc2)CC1 | 25.9µM | - | . | 20.6µM | . | -
COc1ccc(CNC(=O)Cn2c(=O)nc(-c3ccccc3F)c3cc(Cl)ccc32)cc1 | 1.46µM | - | . | 2.06µM | . | -
CC(C)c1ccc(NC(=O)C2CCC(CNS(=O)(=O)c3ccc4c(c3)CCCC(=O)N4)CC2)cc1 (configuration not stated) | 13µM | - | . | 16µM | . | -
CCOC(=O)C1(CCOc2ccccc2)CCN(Cc2ccccc2OC)CC1 | 16µM | - | - | 15µM | ? | ?
Cc1cccc(C)c1-n1nnnc1C(CCc1ccccc1)N1CCC2(CC1)C(=O)NCN2c1ccccc1 (configuration not stated) | ? | - | - | ? | - | -
Oc1ccc(C2NCc3ccccc3-n3cccc32)cc1Cl (configuration not stated) | ? | - | - | ? | - | -
COC(=O)C1=C(c2ccc(OC)c(OC)c2)C[C@@H]2CC[C@H]1N2C(=O)N1CCC(O)CC1 | - | - | - | - | - | ?
Cc1cc(C)cc(-n2c(SCC(=O)NCc3ccc(F)cc3)nc3c([nH]c4ccccc43)c2=O)c1 | ? | - | . | 16µM | . | -
COC(=O)OCC12CCC(O1)C1(C)C(=O)OCC21 (configuration not stated) | ? | - | - | 29µM | - | -
O=C(O)c1cccs1 | - | - | . | - | . | -
Cc1cccc(NC(=O)c2ncn3c2C(=O)NC[C@H]3C)c1 | - | - | - | ? | - | -
COc1ccc2nc(NC3=NCCN3)sc2c1 | - | - | - | - | - | -
COC(=O)C1=C(c2ccc(-c3ccccc3)c(F)c2)C[C@@H]2CC[C@H]1N2C(=O)NCCOc1ccccc1 | 21µM | - | - | 21µM | - | ?
COc1ccc(C2=C(C(C)=O)Sc3nnc(-c4ccc(C)cc4)n3N2C(C)=O)cc1OC | 2.91µM | - | . | 4.61µM | . | ?
COc1ccc(NC(=O)N2CCN(c3nc(-c4cccc(OC)c4)cs3)CC2)cc1 | 23.1µM | - | ? | 18.4µM | - | -
COc1ccc(CNC(C)Cc2cccs2)cc1 (configuration not stated) | - | - | - | - | - | -
SMILES | TDP1 cell CPT | HepG2 tox | HT1080 IDH1KD tx | DT40 TDP1 no CPT | HT1080-NT tox | TGFb inhibitor
CN1CC=C2C(C#N)=C(N)C(C#N)(C#N)C(c3ccncc3)C2C1 (configuration not stated) | ? | - | - | ? | - | -
CCOP(=O)(OCC)c1nc(-c2cccc3ccccc23)oc1N1CCOCC1 | ? | - | - | 10.3µM | - | -
CC(CC(C)(C)N1CC1)=NNC(=O)Nc1cccc2ccccc12 | 3.66µM | - | - | 2.91µM | - | -
O=C1NC(=O)C(CCc2ccncc2)(Cc2cccc(Cl)c2Cl)C(=O)N1c1ccc(Br)cc1 (configuration not stated) | 4.6µM | - | 8.2µM | 5.8µM | 16µM | -
CCCCn1c(=O)c(C(=O)NCc2ccccc2Cl)c(O)c2ccccc21 | ? | - | - | ? | - | -
CN(CCC(N)CC(=O)NC1C=CC(n2ccc(N)nc2=O)OC1C(=O)O)C(=N)N (configuration not stated) | ? | . | . | - | . | .
COC(=O)C1C(O)CC2CCC1N2C (configuration not stated) | - | - | - | - | ? | -
CC(Cc1ccccc1)[n+]1cc(/N=C(\[O-])N(C)C)on1 (configuration not stated) | - | - | - | - | - | -
COc1ccc(NC(=O)CCOc2cc(C)ccc2C)cc1S(=O)(=O)N1CCCCC1 | ? | - | - | 21µM | - | -
CSCCC(c1nnnn1Cc1ccccc1)N1CCC2(CC1)C(=O)NCN2c1ccccc1 (configuration not stated) | 15µM | - | - | 21µM | ? | ?
Cc1ccc(-c2csc(NC(CO)c3nc4ccccc4n3CCOCCO)n2)cc1 (configuration not stated) | ? | - | - | 23µM | - | ?
O=c1[nH]c(=O)n(C2CCCCC2)c(O)c1C1NCCc2ccccc21 (configuration not stated) | - | - | - | - | - | -
COc1cc(CC(=O)N2C[C@H]3C[C@@H](C2)c2cccc(=O)n2C3)cc(OC)c1OC | - | - | - | - | - | -
C[C@H]1CC2C3CC=C4C[C@@H](O)CC[C@]4(C)C3CC[C@]2(C)[C@H]1O (some centres not stated) | - | - | - | - | - | -
COCCCNC(=O)c1c(NC(=O)c2ccco2)n(Cc2ccccc2)c2nc3ccccc3nc12 | ? | - | ? | 25.9µM | ? | -
O=C(Nc1ccc(Cl)c(C(F)(F)F)c1)C1CCCN(S(=O)(=O)c2cccc3cccnc23)C1 (configuration not stated) | 7.31µM | - | . | 6.51µM | . | ?
COC(=O)c1ccccc1C(=O)OC | - | . | . | - | . | .

Compound activity (PubChem BioAssay)
